# aSyn UTR act – Activators via SNCA 5'UTR binding, MLPCN; AID 1814; hit rate 7.1% among 300,000; activity score, % (tested at 7.5 µM), hits read low; alpha-synuclein 5'UTR reporter, activators screen; in the data active = activity score below about -60%
# The depositor's hits bear a star. Only a sample is shown.
SMILES,aSyn UTR act
CCOC(=O)c1ccc(-c2ccc(CO)o2)cc1,-132.2*
N#Cc1ccccc1NC(=O)c1ccccc1OCC(=O)NCc1ccco1,-68.3*
Oc1[nH]c2ccccc2c1N=Nc1ccccc1F,-356.9*
COc1cc2c(cc1O)CC[C@@H]1[C@@H]2CC[C@]2(C)[C@@H](O)CC[C@@H]12,75.3
Cc1ccc(-c2nnc(-c3ccc(Br)cc3)o2)o1,-134.6*
COc1cccc(/C(C)=N/N=C(\C)c2cccc(OC)c2)c1,-275.4*
COc1ccc(-c2cc(=O)c3ccccc3s2)cc1,-248.0*
O=C(CNC(=O)c1cccs1)c1ccc(Cl)cc1,-88.6*
COc1ccc(OC)c(C(=O)CC2OC(=O)c3ccccc32)c1 (centres undefined),-70.3*
O=[N+]([O-])c1nn(-c2ccc3c(c2)OCCO3)n(O)c1=NCc1ccc(F)cc1,-123.9*
CCN1CCN(c2cc(C)c3cc(NC(=O)c4cccs4)ccc3n2)CC1,-109.0*
COc1cc(Br)cc(/C=N/NC(=O)Cc2ccc(C(F)(F)F)cc2[N+](=O)[O-])c1O,67.5
Oc1ccc(N=Nc2n[nH]c(-c3ccc(Cl)cc3)n2)cc1,-109.3*
O=[N+]([O-])c1ccc(-c2cn3c(n2)SCC3)cc1,-80.5*
Cc1ccc(/C=N/NC(=O)c2c(C)nc3ccc(Br)cn23)cc1,80.5
COc1ccc(OCc2cc(C(=O)N3C[C@@H](C)O[C@@H](C)C3)no2)c(Cl)c1,-66.7*
CC(=O)c1c(C)[nH]c(C(=O)NCCc2cccc(C)c2)c1C,-170.4*
CNc1ccccc(-c2ccc3ccccc3n2)c1=O,-140.5*
CCC(CC)C(=O)Nc1ccc(Nc2ccccc2)cc1,-99.6*
O=C(/C=C/Nc1ccccc1C(F)(F)F)c1ccco1,-321.3*
COc1cc(CN2CCC(C(=O)NCC(C)(C)CN(C)C)CC2)ccc1OCc1ccccc1,-67.3*
c1ccc(C2=NN(c3ccccc3)CC2)cc1,-157.1*
COc1ccc2cc(-c3nc4ccccc4n3C)c(=O)oc2c1,-208.5*
O=C1CC(/C=C/c2ccc([N+](=O)[O-])cc2)=Nc2ccccc2N1,-112.1*
COc1cc(/C=N/NC(=O)CN2CCOCC2)ccc1OCc1ccccc1,-96.6*
SMILES,aSyn UTR act
COc1ccc2cc3cc(C(=O)NCCCN4CCc5ccccc5C4)sc3nc2c1,-198.0*
C=COCCNC(=O)Nc1ccc(Cl)c(Cl)c1,-127.2*
CC1CC1c1ccc(/C=C(\C#N)C(=O)Nc2ccccc2Cl)o1 (centres undefined),-191.9*
Cc1ccc(NC(=O)C(=O)NCC2CCCO2)cc1 (centres undefined),-85.3*
COc1ccc(CCNC(=O)C(=O)NCc2ccccc2)cc1OC,-81.9*
O=C(NNc1cccc(Cl)n1)c1ccc(Cl)cc1Cl,-80.7*
O=C(NCCc1ccc(F)cc1)c1coc(=O)c(Br)c1,-64.5*
CN(C)CCN(C(=O)c1ccc2c(c1)OCCO2)c1nc2ccc(Cl)cc2s1,-158.6*
CCCN(CCC)c1ncnc2c1cnn2-c1ccc(OC)cc1,-77.0*
O=C(Nc1ccc(N2CCCCC2)cc1)c1ccc2ccccc2n1,-173.5*
CCOC(=O)Nc1ccc(NC(=O)c2ccccc2F)cc1,-149.1*
CCOC(=O)Cc1csc(/N=C/c2c(O)n(-c3ccc(C)c(C)c3)c(=O)c3ccccc23)n1,105.0
Cc1c(Cl)cccc1NC(=O)c1cc(-c2ccco2)on1,-107.6*
Cc1ccc(OC(=O)c2ccc3nc(C)sc3c2)cc1,-76.1*
COc1ccccc1-c1nnc(-c2ccc(N3CCOCC3)cc2)o1,-106.0*
COc1ccc(/C=C/c2nc(-c3ccccc3O)n[nH]2)cc1OC,-131.9*
O=C(Cc1cnn(-c2ccccc2)c1)c1ccc(O)c(O)c1O,-81.0*
CC(=O)c1ccc(Sc2ccc(C(C)=O)cc2)cc1,-63.5*
Cc1ccc(/C=N/NC(=O)c2ccco2)cc1,-93.9*
CCCc1ccc2oc(C(=O)N3CCC(O)CC3)c(C)c2c1,-89.2*
Cc1nn(Cc2ccccc2)c(Cl)c1C(=O)NCCc1ccccc1,-135.4*
CCc1ccc(OCC(=O)Nc2ncn[nH]2)cc1,-87.5*
CC(C)(C)N1C(=O)c2ccc(C(=O)Nc3nccs3)cc2C1=O,-156.2*
O=C(Cc1ccccc1F)Nc1ccc(SC(F)F)cc1,-136.9*
N/C(=N\OC(=O)c1ccc(Br)cc1)c1ccccc1,-189.9*
SMILES,aSyn UTR act
CC(/C=C/c1ccco1)=N\NC(=O)CNc1ccc2ccccc2c1,-70.1*
COCn1c(-c2cccc(Br)c2)nc2ccccc21,-63.3*
Cn1cnc2cc(NC(=O)c3ccco3)ccc21,-71.1*
Cc1cc(=O)[nH]c2nnc(-c3ccc(Br)cc3)n12,-62.3*
CC1CCC/C(=N/Nc2nc3ccccc3s2)C1 (centres undefined),-133.7*
Cc1ccc(F)cc1NC(=O)CCc1c(C)nn(-c2ccc(N3CCCCC3)nn2)c1C,-81.9*
CN(C)c1ccc(NC(=O)c2ccc3nsnc3c2)cc1,-165.8*
O=C(COc1ccc(F)c(Cl)c1)c1ccc[nH]1,-70.8*
COc1ccc(-c2csc(NCc3ccco3)n2)cc1C,-194.9*
COc1ccc(-c2nn(-c3ccccc3)cc2/C=N/NC(N)=S)cc1OC,90.2
CCCn1c(NCc2cc(OC)ccc2OC)nc2ccccc21,-97.5*
c1ccc(CCNc2nc(-c3cccnc3)cs2)cc1,-129.3*
Cn1nc([N+](=O)[O-])nc1Sc1nnc(-c2ccccc2)o1,91.9
c1ccc2c(c1)oc1c(Nc3ccc(CN4CCOCC4)cc3)ncnc12,-101.7*
Cn1c(-c2cc3ccccc3oc2=O)nc2ccccc21,-97.3*
CSCc1nc2sc(C(=O)Nc3nc(C)cs3)c(C)c2c(=O)[nH]1,-92.4*
COc1ccccc1Oc1ccc(-c2cnc3ccccc3n2)cc1[N+](=O)[O-],-74.0*
CC1CCN(C(=O)CCc2nnc(-c3ccccc3)o2)CC1,-106.3*
CC(=O)c1ccc2c3c(cccc13)C(=O)N(CCc1ccccc1)C2=O,-138.2*
COC(=O)Cc1[nH]n(-c2ccccc2)c(=O)c1C(C)=Nc1ccccc1,-70.8*
CC(C)c1ccc(NC(=O)COc2ccccn2)cc1,-130.2*
CCOc1ccc(-n2c(C)cc(C(=O)CCl)c2C)cc1,110.8
NC(=O)CSc1nc(-c2ccccc2Cl)ns1,-121.2*
Cc1ccc(/C=C/C(=O)N2CCc3ccccc32)o1,-204.2*
N=c1oc2cc(O)ccc2cc1C(=O)Nc1ccc(Cl)cc1,-125.9*
SMILES,aSyn UTR act
Cc1c(-c2nc(N)nc(Nc3ccccc3)n2)oc2ccccc12,-134.4*
Cc1ccc(NC(=O)N2C(=O)C3(OCCO3)c3ccccc32)cc1,-164.5*
c1ccc2c(c1)Cn1nc(Cc3nc4c(s3)CCCC4)nc1-2,-79.3*
CCCn1nnc(NC(=O)c2ccc3ccccc3c2)n1,-185.0*
COc1ccc(C(=O)Nc2nc3ccccc3s2)cc1,67.1
Cc1cc(C(=O)CSc2nncn2C)c(C)n1-c1ccccc1,-66.7*
COc1ccc(NC(=O)COc2ccc(/C=N/n3c(C)nnc3C)cc2OC)cc1,-90.7*
O=C(NCc1cccs1)c1ccc(N2CCCC2=O)cc1,-105.6*
Cc1ccc(NC(=S)Nc2cccc3ccccc23)cc1F,-85.6*
N#C/C(=C\c1ccc(F)cc1)c1nc(-c2ccco2)cs1,-166.9*
